The nature of test [1]: small molecules captured by biotinylated probe aFSTL3 – biochemical, small-molecule microarray, fluorescence 635/667, stem cell growth factor project, primary screen (AID 1064).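 Further: measures binding of the biotinylated anti-FSTL3 antibody to printed compounds.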 Particulars: higher = more signal.
Test [2] in a line: binders from COS7 lysate, DM2A8 probe, primary screen, torsin A project, cell lysate, small-molecule microarray, fluorescence 635/667 (AID 1065). Conditions: higher = more signal, COS7 lysate expressing mutant human TOR1A.
Test [3] can be described thus: small molecules captured by biotinylated probe aFGF2 – biochemical, small-molecule microarray, fluorescence 635/667, stem cell growth factor project, primary screen (AID 1067).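 Further: measures binding of biotinylated aFGF2 protein to printed compounds on slides; z-score merges feature fluorescence and signal-to-noise across triplicate slides.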 Conditions: higher = more signal.
The nature of test [4]: small molecules captured by biotinylated probe aFGF10 – biochemical, small-molecule microarray, fluorescence 635/667, stem cell growth factor project, primary screen (AID 1071).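 Further: score merges 667 nm spot intensity and signal to noise from triplicate slides.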 Particulars: higher = more signal.
Test [5] addresses Neurogenic locus notch homolog protein 2 (Homo sapiens) (UniProt Q04721). The test is described as follows: small molecules binding Notch2 protein – biochemical, small-molecule microarray, 635 nm fluorescence, stem cell growth factors, primary screen (AID 1073). Conditions: higher = more signal.
The target in test [6] is Pro-neuregulin-1, membrane-bound isoform (Homo sapiens) (UniProt Q02297). The test is described as follows: small molecules binding neuregulin-1 protein – biochemical, small-molecule microarray, fluorescence 635/667, psychiatric disease protein project, primary screen (AID 1075).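 Further: score combines 667 nm spot fluorescence with signal to noise.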 Particulars: NRG1 binding, 635 nm fluorescence, higher = more signal.
Pro-neuregulin-1, membrane-bound isoform (Homo sapiens), sequence (Q02297 whole entry, looked up, the tested form may be a part, canonical isoform): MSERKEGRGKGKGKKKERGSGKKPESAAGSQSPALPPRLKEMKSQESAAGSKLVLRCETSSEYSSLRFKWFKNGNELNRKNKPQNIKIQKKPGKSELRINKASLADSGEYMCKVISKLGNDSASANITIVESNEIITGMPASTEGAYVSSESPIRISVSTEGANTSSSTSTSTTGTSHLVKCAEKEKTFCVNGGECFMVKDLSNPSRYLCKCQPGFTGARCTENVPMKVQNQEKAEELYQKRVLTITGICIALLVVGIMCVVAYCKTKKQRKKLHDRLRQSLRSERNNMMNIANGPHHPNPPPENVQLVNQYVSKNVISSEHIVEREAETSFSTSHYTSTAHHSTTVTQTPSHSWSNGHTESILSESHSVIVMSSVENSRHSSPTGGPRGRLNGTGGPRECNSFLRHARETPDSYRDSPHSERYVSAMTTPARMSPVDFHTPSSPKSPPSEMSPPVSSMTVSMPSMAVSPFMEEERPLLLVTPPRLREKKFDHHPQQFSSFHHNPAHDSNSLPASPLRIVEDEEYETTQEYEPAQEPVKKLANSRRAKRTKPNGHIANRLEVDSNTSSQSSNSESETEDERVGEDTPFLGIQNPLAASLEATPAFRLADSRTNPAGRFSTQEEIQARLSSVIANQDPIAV
Test [7] deals with Neuregulin-1 EGF-like domain. The test is described as follows: small molecules binding NRG1 EGF domain – biochemical, small-molecule microarray, 635 nm fluorescence, primary screen (AID 1081).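 Further: binding of the protein to compounds printed on small-molecule microarray slides.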 Particulars: higher = more signal.
Test [8] is described as follows: FRG1 expression reporter modulators in myotubes – cell-based, C2C12 myotubes, firefly/Renilla luciferase, luminescence, FRG1 inhibition for FSHD, primary screen (AID 1084). Conditions: FRG1 promoter luciferase, higher = more signal, called active from +8 up or from −8 down.
A short description of test [9]: small molecules captured by biotinylated probe aFST – biochemical, small-molecule microarray, fluorescence 635/667, stem cell growth factor project, primary screen (AID 1086).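 Further: score merges 667 nm fluorescence with signal-to-noise of each printed compound spot.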 Conditions: higher = more signal.
Test [10] is described as follows: binders of probe aHhip on microarray, primary screen, stem cell growth factor project, biochemical, small-molecule microarray, fluorescence 635/667 (AID 1087).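 Further: score merges spot fluorescence at 667nm with spot signal to noise ratio.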 Particulars: higher = more signal.
Test [11] concerns PRMT1 (protein arginine N-methyltransferase 1). The test is described as follows: small molecules binding arginine methyltransferase PRMT1 – biochemical, small-molecule microarray, 635 nm fluorescence, primary screen (AID 1088).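 Further: binding of Prmt1 protein to compounds spotted on small-molecule microarray slides.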 Particulars: higher = more signal.
The nature of test [12]: growth effects on S. cerevisiae YJM789 – YJM789 clinical isolate, OD600, 24 h, basal, primary screen (AID 1089).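 Further: growth of clinical yeast isolate S. cerevisiae YJM 789 seeded 1000 cells per well; test concentration not given here.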 Conditions: higher = more signal, called active from +8 up or from −8 down.
Test [13] is described as follows: S. pombe growth modifiers, basal conditions – strain 972, OD600, 24 h, no modulator, primary screen (AID 1090).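 Further: basal condition with compound alone and no growth modifier present; test concentration not given here.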 Particulars: S. pombe 972 growth, higher = more signal, called active from +8 up or from −8 down.
Test [14] is described as follows: budding yeast growth modifiers under rapamycin – strain BY4716, OD600, 96 h, primary screen (AID 1091). Further: test concentration not given here. Particulars: S. cerevisiae BY4716 + rapamycin, higher = more signal, called active from +8 up or from −8 down.
Test [15] addresses Torsin-1A-interacting protein 2 (Homo sapiens) (UniProt Q8NFQ8). The test is described as follows: small molecules binding lysate-expressed LULL1 – cell lysate, human LULL1 lysate, 635/667 nm fluorescence, primary screen (AID 1092).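 Further: probe is lysate of COS7 cells overexpressing human LULL1; score merges per-feature 667 nm fluorescence with signal-to-noise.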 Particulars: small-molecule microarray, hLULL1 lysate binding, 635 nm fluorescence; higher = more signal.
Test [16] can be described thus: optical density change of DRC41 E. coli – strain DRC41, OD650, 24 h, E. coli filamentation project, primary screen (AID 1093).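 Further: MC1000 strain lacking acrAB efflux and sulA so SOS filamentation is blocked; test concentration not given here.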 Particulars: E. coli DRC41 growth, higher = more signal, called active from +8 up or from −8 down.
Test [17] can be described thus: probe aLefty2 binding to arrayed compounds – biochemical, biotinylated probe, 635/667 nm fluorescence, primary screen (AID 1094).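 Further: score merges spot fluorescence near 667 nm with spot signal-to-noise ratio.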 Particulars: small-molecule microarray, higher = more signal.
Test [18] has as its system Noggin (protein binding on small-molecule microarray). The test is described as follows: small molecules binding Noggin protein – biochemical, 635/667 nm fluorescence, primary screen (AID 1095).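 Further: score merges 667 nm feature fluorescence with signal to noise over triplicate slides.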 Conditions: 635 nm fluorescence, higher = more signal.
Test [19] has as its target Neurogenic locus notch homolog protein 3 (Homo sapiens) (UniProt Q9UM47). As to the kind of experiment: small molecules binding NOTCH3 protein – biochemical, 635/667 nm fluorescence, primary screen (AID 1096). Conditions: small-molecule microarray, 635 nm fluorescence, higher = more signal.
A short description of test [20]: probe aEGFR binding to arrayed compounds – biochemical, biotinylated probe, 635/667 nm fluorescence, primary screen (AID 1097).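 Further: probe is a biotinylated anti-EGFR antibody binding compounds printed on slides; score combines fluorescence near 667 nm and signal to noise of each spot.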 Conditions: small-molecule microarray, higher = more signal.

The structures appear in SMILES notation. Calls of active or inactive are those of the source.

Torsin-1A-interacting protein 2 (Homo sapiens), sequence (Q8NFQ8 whole entry, looked up): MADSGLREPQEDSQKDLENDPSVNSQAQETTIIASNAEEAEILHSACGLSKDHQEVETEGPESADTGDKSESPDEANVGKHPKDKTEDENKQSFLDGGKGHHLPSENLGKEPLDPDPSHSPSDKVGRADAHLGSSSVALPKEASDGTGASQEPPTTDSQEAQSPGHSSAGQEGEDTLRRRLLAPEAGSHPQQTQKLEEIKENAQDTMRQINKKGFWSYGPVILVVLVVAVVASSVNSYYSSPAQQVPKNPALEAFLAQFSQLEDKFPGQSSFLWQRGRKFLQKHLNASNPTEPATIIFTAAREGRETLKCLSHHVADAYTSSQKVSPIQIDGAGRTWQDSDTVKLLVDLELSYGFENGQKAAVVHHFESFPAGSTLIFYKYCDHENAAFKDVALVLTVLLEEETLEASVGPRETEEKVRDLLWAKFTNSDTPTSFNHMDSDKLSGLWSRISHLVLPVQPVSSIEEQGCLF
Neurogenic locus notch homolog protein 3 (Homo sapiens), sequence (Q9UM47 whole entry, looked up): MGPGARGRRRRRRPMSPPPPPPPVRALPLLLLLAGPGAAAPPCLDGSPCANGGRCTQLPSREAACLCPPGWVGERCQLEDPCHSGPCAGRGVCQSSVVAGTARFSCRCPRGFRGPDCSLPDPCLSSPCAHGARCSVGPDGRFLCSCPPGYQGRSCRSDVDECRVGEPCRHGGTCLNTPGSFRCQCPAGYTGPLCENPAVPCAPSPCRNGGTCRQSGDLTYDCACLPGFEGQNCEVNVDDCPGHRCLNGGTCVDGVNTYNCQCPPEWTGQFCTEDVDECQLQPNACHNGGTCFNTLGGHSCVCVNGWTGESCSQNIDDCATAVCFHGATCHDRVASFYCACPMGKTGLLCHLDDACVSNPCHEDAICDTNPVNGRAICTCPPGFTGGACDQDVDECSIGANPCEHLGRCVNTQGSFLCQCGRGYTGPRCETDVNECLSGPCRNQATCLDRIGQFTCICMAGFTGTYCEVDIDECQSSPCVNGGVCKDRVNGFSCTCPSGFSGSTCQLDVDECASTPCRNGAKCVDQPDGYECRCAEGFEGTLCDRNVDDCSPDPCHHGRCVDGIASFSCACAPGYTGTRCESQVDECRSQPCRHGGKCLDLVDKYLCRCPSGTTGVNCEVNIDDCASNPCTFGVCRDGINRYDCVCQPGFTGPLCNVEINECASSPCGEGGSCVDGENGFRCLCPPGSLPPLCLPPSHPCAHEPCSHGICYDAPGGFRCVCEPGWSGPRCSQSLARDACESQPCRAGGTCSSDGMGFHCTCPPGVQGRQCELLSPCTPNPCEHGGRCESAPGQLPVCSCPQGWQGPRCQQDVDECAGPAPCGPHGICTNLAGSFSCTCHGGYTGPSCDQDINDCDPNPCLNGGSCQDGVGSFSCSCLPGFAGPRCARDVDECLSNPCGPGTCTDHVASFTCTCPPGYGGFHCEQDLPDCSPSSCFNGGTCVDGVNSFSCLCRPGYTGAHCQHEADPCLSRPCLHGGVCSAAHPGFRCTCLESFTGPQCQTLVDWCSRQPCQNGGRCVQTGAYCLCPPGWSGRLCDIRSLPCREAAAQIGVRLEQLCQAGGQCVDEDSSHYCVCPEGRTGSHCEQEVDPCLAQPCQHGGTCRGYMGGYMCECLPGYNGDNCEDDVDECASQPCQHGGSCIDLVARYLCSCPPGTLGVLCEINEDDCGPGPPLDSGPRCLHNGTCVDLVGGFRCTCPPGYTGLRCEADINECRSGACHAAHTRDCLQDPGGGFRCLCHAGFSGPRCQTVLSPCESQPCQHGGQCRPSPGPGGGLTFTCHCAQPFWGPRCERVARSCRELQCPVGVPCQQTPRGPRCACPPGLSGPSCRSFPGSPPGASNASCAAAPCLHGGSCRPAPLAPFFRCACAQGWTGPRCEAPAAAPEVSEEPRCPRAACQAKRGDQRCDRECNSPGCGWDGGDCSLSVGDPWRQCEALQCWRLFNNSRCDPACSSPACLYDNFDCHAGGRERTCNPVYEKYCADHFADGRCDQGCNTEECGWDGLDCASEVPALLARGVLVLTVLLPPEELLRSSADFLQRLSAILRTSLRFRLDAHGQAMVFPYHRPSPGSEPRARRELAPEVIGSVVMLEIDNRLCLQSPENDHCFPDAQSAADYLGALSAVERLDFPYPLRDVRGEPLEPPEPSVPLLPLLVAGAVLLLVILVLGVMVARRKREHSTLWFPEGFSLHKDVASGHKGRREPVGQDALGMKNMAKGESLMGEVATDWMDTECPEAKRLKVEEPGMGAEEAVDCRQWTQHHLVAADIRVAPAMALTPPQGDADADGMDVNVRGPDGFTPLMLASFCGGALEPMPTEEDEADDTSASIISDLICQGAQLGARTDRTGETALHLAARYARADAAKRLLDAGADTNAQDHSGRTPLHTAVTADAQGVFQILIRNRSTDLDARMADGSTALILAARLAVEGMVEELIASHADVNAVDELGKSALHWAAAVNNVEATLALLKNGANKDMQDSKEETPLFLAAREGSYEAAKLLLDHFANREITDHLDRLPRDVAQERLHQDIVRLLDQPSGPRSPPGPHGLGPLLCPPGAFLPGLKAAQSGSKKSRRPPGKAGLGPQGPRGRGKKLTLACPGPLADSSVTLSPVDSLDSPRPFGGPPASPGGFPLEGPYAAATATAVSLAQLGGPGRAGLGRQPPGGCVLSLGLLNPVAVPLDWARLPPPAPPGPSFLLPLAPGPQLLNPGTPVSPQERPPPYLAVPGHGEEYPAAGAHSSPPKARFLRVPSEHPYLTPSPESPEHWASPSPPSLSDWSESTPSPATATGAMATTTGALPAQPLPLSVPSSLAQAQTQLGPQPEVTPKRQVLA

Turning to `O=C1c2ccccc2[C@](Cc2ccccc2I)(C(=O)NCC(F)(F)F)[C@H](c2ccc(CO)cc2)N1Cc1ccccc1C(F)(F)F`, the composite z-score was -0.379 in test [1]; 0.57 in test [2]; -0.0856 in test [3]; 0.22 in test [4]; 0.902 in test [5]; 1 in [6]. The composite z-score is 1.2 in test [7]; 1.16 in [9]; -0.466 in test [10]; 1.34 in test [11]; 2.54 in [15]; -0.366 in [17]. Moreover, the figures for the composite z-score in [18], in test [19] and in test [20] were -0.11, 1.02 and 0.0443, respectively. Moreover, the z-score is -0.307 (inactive) in [8]; 0.129 (inactive) in [12]; -1.15 (inactive) in test [13]; -1.32 (inactive) in test [14]; 0.098 (inactive) in test [16].
`CO[C@@H]1COC(=O)[C@@H]2CCCN2C(=O)CC=C[C@@H](C)[C@H](OC)COC(=O)[C@@H]2CCCN2C(=O)CC=C[C@H]1C`: the composite z-score is -0.614 in test [1]; 0.164 in [2]; -0.113 in test [3]; 0.0311 in test [4]; -0.545 in test [5]; -0.312 in test [6]. For the same compound, the composite z-score is 0.732 in test [7]; -0.0975 in test [9]; 0.347 in test [10]; 1.11 in [11]; -0.522 in [15]; -0.166 in test [17]. The composite z-score in test [18] was 1.14; in test [19], -0.325; in test [20], -0.0332. For the same compound, the z-score in test [8] is 0.47 (inactive); in [12], -0.0171 (inactive); in test [13], -1.05 (inactive); in test [14], -0.258 (inactive); in test [16] it was 1.1 (inactive).
On to `COc1cc(CO)cc(I)c1O[C@H]1C=C(C(=O)NCCO)C[C@@H](N(CC2CCCCC2)C(=O)c2cc3ccccc3oc2=O)[C@@H]1O`, for which the composite z-score in test [1] is -0.336; in test [2], -0.0516; in [3] it was -0.0513; in test [4] it was 0.233; in test [5], 0.363; in [6], 0.0577. In addition, the composite z-score in [7] is 0.377; in test [9], -0.52; in test [10], 0.0722; in test [11] it was -0.449; in test [15] it was 0.0986; in test [17], -0.186. In addition, the figures for the composite z-score in test [18], in [19] and in test [20] were 0.606, -0.0481 and -0.0656, respectively. Moreover, the z-score in [8] is -1.48 (inactive); in [12], 0.411 (inactive); in [13], -0.858 (inactive); in test [14] it was -0.393 (inactive); in test [16] it was 2.1 (inactive).
As for `C=C(CCCC)/C(=C/C[C@@H](OC(=O)c1ccncc1)c1cccc(OCCO)c1)c1cc(C(=O)OC)ccc1OC`, the composite z-score in test [1] is -0.0606; in test [2], 0.522; in [3] it was 0.0211; in test [4], 0.291; in test [5], 0.535; in test [6], 1.38. Further, the composite z-score is 1.26 in test [7]; 0.223 in test [9]; 0.0722 in [10]; 1.36 in test [11]; 0.48 in test [15]; -0.0102 in [17]. Also, the composite z-score in [18] was 1.37; in [19], 1.04; in [20], 0.0376. For the same compound, the z-score in test [8] is 9.67 (active); in test [12], 0.526 (inactive); in test [13] it was -1.17 (inactive); in test [14], 0.289 (inactive); in test [16], 1.27 (inactive).
Take `[N-]=[N+]=NCc1ccccc1C[C@]1(C(N)=O)N=C(c2ccc(OCCCO)cc2)O[C@H]1c1ccccc1CN=[N+]=[N-]`: the composite z-score in test [1] came to 1.15; in [2] it was 1.14; in test [3], 0.128; in test [4] it was 0.616; in [5], 1.09; in [6] it was 1.74. The composite z-score in test [7] was 1; in test [9], 0.823; in test [10] it was -0.3; in [11], 1.32; in test [15], 3; in [17], 0.544. Further, the results for the composite z-score in [18], in [19] and in [20] were 0.0263, 0.904 and 0.145, respectively. In addition, the z-score in [8] was -1.55 (inactive); in test [12] it was -2.38 (inactive); in test [13], -2.11 (inactive); in [14] it was -0.525 (inactive); in test [16] it was -0.0236 (inactive).

The record behind these values is PubChem BioAssay.
